The supplement of paper PMC9694430
Structures can show the parent of a compound that is named as a salt.

Key:
Test in all cases: thermal shift delta Tm vs DMSO control; higher = stronger stabilization (binding)
Conditions in all cases: 12.5 µM; protein concentration 2 µM
LOC_OS01G01410-cb001 = tested on: LOC_OS01G01410-cb001
Outline: (§1)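 Thermal shift values come from differential scanning fluorimetry on purified rice kinase domains made in E. coli, with melting temperatures obtained from Boltzmann fits. Samples of 19.5 μl held 2 μM kinase, 100 mM potassium phosphate pH 7.5, 150 mM NaCl, 10% glycerol, 5 × SYPRO Orange and compound in DMSO, and were heated from 25°C to 95°C at 0.05°C/s. Each shift is a triplicate mean relative to the DMSO-only protein sample.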

LOC_OS01G02750-cb003 = tested on: LOC_OS01G02750-cb003
Outline: as §1

LOC_OS01G10900-cb004 = tested on: LOC_OS01G10900-cb004
Outline: as §1

LOC_OS01G13800-cb001 = tested on: LOC_OS01G13800-cb001
Outline: as §1

LOC_OS01G14860-cb001 = tested on: LOC_OS01G14860-cb001
Outline: as §1

LOC_OS01G21960-cb002 = tested on: LOC_OS01G21960-cb002
Outline: as §1

LOC_OS01G48390-cb002 = tested on: LOC_OS01G48390-cb002
Outline: as §1

LOC_OS01G51400-cb002 = tested on: LOC_OS01G51400-cb002
Outline: as §1

LOC_OS01G52050-cb004 = tested on: T1, LOC_OS01G52050-cb004
T1 sequence (whole entry): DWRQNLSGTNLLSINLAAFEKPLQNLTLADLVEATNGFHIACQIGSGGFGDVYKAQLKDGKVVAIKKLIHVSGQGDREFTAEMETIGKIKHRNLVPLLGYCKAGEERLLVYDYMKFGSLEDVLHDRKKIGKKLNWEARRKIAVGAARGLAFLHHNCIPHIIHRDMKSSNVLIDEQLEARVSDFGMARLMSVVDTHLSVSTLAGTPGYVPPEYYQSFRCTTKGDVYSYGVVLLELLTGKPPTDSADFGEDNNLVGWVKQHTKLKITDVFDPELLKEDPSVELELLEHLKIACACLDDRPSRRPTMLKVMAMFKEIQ
Outline: as §1

LOC_OS01G39600-cb002 = tested on: LOC_OS01G39600-cb002
Outline: as §1
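Further: purified Escherichia coli-expressed rice kinase domain construct.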

Structure (SMILES) | thermal shift delta Tm (LOC_OS01G01410-cb001) [°C] | thermal shift delta Tm (LOC_OS01G02750-cb003) [°C] | thermal shift delta Tm (LOC_OS01G10900-cb004) [°C] | thermal shift delta Tm (LOC_OS01G13800-cb001) [°C] | thermal shift delta Tm (LOC_OS01G14860-cb001) [°C] | thermal shift delta Tm (LOC_OS01G21960-cb002) [°C] | thermal shift delta Tm (LOC_OS01G48390-cb002) [°C] | thermal shift delta Tm (LOC_OS01G51400-cb002) [°C] | thermal shift delta Tm (LOC_OS01G52050-cb004) [°C] | thermal shift delta Tm (LOC_OS01G39600-cb002) [°C]
O=C(Nc1ccc(-c2ccnc(Nc3ccc(N4CCOCC4)cc3)n2)cc1)C1CCCN1 (stereo not given) | -0.35 | -0.13 | 0.59 | -0.02 | 1.14 | 1.5 | 0.45 | 0.18 | 0.51 | –
Cc1cc(Nc2nc(N[C@@H](C)c3ncc(F)cn3)ncc2Cl)[nH]n1 | 4.53 | 2.77 | 0.35 | -0.03 | 2.85 | 2.53 | 6.25 | 0.55 | 0.71 | 4.56
CN1CCN(c2ccc(Nc3cc(-c4cccc(-n5ccc6cc(C7CC7)cc(F)c6c5=O)c4CO)cn(C)c3=O)nc2)CC1 | 0.08 | -0.04 | 0.34 | -0.27 | 0.17 | 0.86 | 0.24 | 0.38 | 0.27 | –
Nc1cccc(-c2cc3c(Oc4cccc(O)c4)ncnc3[nH]2)c1 | 2.64 | 1.81 | 1.53 | 0.59 | 4.88 | 1.92 | 2.32 | 0.45 | 2.13 | 3.68
C[C@H]1CNCCCN1S(=O)(=O)c1cccc2cncc(F)c12 [Ripasudil (K-115) hydrochloride dihydrate] | 0.29 | 1.34 | 0.28 | 1.05 | 0.24 | 0.88 | 0.68 | 0.21 | 0.63 | 0.39
O=c1[nH]nc(Sc2ncc([N+](=O)[O-])s2)n1-c1ccc2c(c1)OCCO2 | 1.48 | – | 8.23 | 1.65 | 2.21 | 1.25 | 2.84 | -0.65 | -3.66 | –
CCCCCCCCc1ccc(CCC(N)(CO)CO)cc1 [Fingolimod (FTY720) HCl] | -0.88 | 0.17 | -0.2 | -1.96 | -1.24 | -0.97 | -0.85 | -1.12 | -0.88 | –
CCc1ccc(/C=C2/SC(=S)NC2=O)cc1 | 1.69 | 1.03 | 2.03 | 0.53 | 1.38 | 1.74 | 0.63 | 0.67 | 1.47 | –
O=c1cc(N2CCOCC2)oc2c1ccc1ccccc12 | -0.07 | 2.24 | 1.69 | 0.55 | 0.74 | -0.09 | 0.43 | -0.05 | 0.24 | -0.09
COC(=O)[C@]12CCC(C)(C)C[C@H]1[C@H]1C(=O)C=C3[C@@]4(C)C=C(C#N)C(=O)C(C)(C)[C@@H]4CC[C@@]3(C)[C@]1(C)CC2 [Bardoxolone Methyl] | -2.64 | 0 | -14.8 | -0.32 | -4.11 | -0.25 | -0.51 | -7.84 | -10.5 | –
CC(C)=CC[C@@H](O)C1=CC(=O)c2c(O)ccc(O)c2C1=O [Shikonin] | 5.01 | 17.4 | 9.19 | 2.82 | 7.52 | 1.95 | 5.3 | 18.6 | 12.1 | –
COc1cc(N2CCC(N3CCN(C)CC3)CC2)ccc1Nc1ncnc(Nc2ccccc2S(=O)(=O)C(C)C)n1 | 0.27 | 1.86 | 0.08 | -0.11 | 0.33 | 0.28 | 0.94 | 0.37 | 0.61 | 0.25
O=C(O)c1cc(O)c2c(c1)[C@@H]([C@H]1c3cc(C(=O)O)cc(O)c3C(=O)c3c(O[C@@H]4O[C@H](CO)[C@@H](O)[C@H](O)[C@H]4O)cccc31)c1cccc(O[C@@H]3O[C@H](CO)[C@@H](O)[C@H](O)[C@H]3O)c1C2=O [Sennoside B] | 4.96 | 27.3 | 6.66 | 2.08 | 4.72 | 3.52 | 4.78 | – | 8.22 | –
C=CC(=O)Nc1cccc(Oc2nc(Nc3ccc(N4CCN(C)CC4)cc3OC)ncc2Cl)c1 | 0.1 | -0.5 | 0.47 | 0.58 | 0.25 | 0.29 | 1.75 | 0.48 | 0.54 | 0.93
C=CC(=O)Nc1cccc(Oc2nc(Nc3ccc(N4CCN(C)CC4)cc3)ncc2Cl)c1 | 4.21 | – | 3.56 | 0.23 | 1.91 | 1.42 | 7.69 | 1.75 | 3.38 | 3.8
O=c1ccc2ccc(O)c(O)c2o1 [Daphnetin] | 0.85 | – | 0.22 | 0.62 | 0.62 | 1.18 | 0.92 | 0.41 | 0.08 | -0.43
O=C(O[C@@H]1Cc2c(O)cc(O)cc2O[C@@H]1c1cc(O)c(O)c(O)c1)c1cc(O)c(O)c(O)c1 [(-)-Epigallocatechin Gallate] | 0.41 | – | -1.77 | 3.77 | 3.47 | 4.17 | 1.57 | 0.81 | 2.23 | 1.4
CC(C)(C)c1cc(/C=C(\C#N)C(N)=S)cc(C(C)(C)C)c1O [Tyrphostin AG 879] | 2.99 | 5.43 | 4.19 | 2.01 | 2.28 | 1.97 | 1.74 | 0.42 | 4.16 | –
CNS(=O)(=O)C[C@H]1CC[C@H](N(C)c2[nH]cnc3nccc2-3)CC1 [Oclacitinib] | 0.92 | 1.16 | 0.3 | 0.42 | 2.09 | 0.79 | 2.77 | 0.26 | 1.43 | 1.81
C[C@H](CN(C)C)Oc1nc(Nc2cc3cccc(Cl)c3cn2)cnc1C#N | 0.28 | 1.3 | 0.44 | 0.1 | 0.9 | 1.95 | 4.18 | 0.08 | 1.79 | 0.03
C=CC(=O)Nc1cccc(Nc2nc(Nc3ccc(NC4CN(CCF)C4)cc3OC)ncc2C(F)(F)F)c1 | 0.5 | -0.47 | 0.12 | -0.76 | 0.1 | 0.07 | 2.29 | 0.35 | 0.31 | 1.11
CCCCCCCCCCCCCCCCCCOP(=O)([O-])OC1CC[N+](C)(C)CC1 [Perifosine (KRX-0401)] | -2.46 | -3.08 | -2.19 | -2.02 | -1.55 | -1.07 | -1.63 | -3.01 | -2.26 | -4.67
CN1CCCN(C(=O)c2cccc(-c3ccc(/C=C4/C(=O)Nc5ccc(Cl)cc54)o3)c2)CC1 | 2.05 | 1.47 | 2.9 | 0.13 | 4.25 | 1.58 | 1.96 | 0.12 | 0.58 | –
